# nsP2pro inh: CHIKV nsP2 protease inhibition, primary qHTS | Potency, µM (series often up to 24.9 µM), for inactives: at the highest dose activity change, negative = inhibition, most hits filed as inhibitors | AID 1964107 | 1.1% of 31,000 active | Q8JUX6 | FRET peptide cleavage, nsP2pro, fluorescence 1 h; further: nearly all actives have a fitted effect of over 60% in size
#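 Purified recombinant nsP2pro (150 nM final) in 10 mM Tris-HCl pH 8.0 with 0.01% Tween 20 was preincubated 15 min at room temperature with compound (7 concentrations, up to 25 uM). FRET peptide 2 substrate (2.5 uM final) was then added; fluorescence was read after 1 h.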
# nsP2 cell sec: secondary cell-based test for CHIKV nsP2 protease inhibitors | Potency, µM (top dose mostly 51.1 µM), for inactives: at the highest dose activity change, negative = inhibition, most hits filed as inhibitors | shares compounds with nsP2pro inh | 10% of 450 active | cell-based CHIKV nsP2 protease reporter assay; further: nearly all actives have a fitted effect of over 70% in size
# Target sequence (Q8JUX6 220-798 limits assumed): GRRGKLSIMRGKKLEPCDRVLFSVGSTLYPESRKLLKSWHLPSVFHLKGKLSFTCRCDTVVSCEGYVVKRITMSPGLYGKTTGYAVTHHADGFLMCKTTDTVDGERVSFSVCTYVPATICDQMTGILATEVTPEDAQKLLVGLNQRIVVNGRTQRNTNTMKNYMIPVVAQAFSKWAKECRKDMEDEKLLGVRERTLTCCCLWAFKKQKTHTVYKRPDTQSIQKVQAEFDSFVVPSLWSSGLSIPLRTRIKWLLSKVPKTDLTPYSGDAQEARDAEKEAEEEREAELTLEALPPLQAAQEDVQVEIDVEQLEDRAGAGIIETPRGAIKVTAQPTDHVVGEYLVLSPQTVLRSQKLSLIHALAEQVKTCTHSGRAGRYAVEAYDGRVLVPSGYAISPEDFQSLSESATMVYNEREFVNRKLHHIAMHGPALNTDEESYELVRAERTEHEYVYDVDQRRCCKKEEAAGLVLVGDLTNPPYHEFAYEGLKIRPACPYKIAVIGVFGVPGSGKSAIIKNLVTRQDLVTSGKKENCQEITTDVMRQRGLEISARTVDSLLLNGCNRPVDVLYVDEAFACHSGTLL
# NSP2 full ctr: inhibits full-length CHIKV NSP2 enzyme; Full-length CHIKV NSP2 protease enzymatic counterscreen; 39% of 410 active; AID 1964101; Potency, µM (series often up to 50.7 µM), for inactives: top-dose activity change, negative = inhibition, usual class: inhibitors; shares compounds with nsP2pro inh; further: nearly all actives have a fitted effect of over 65% in size
# Furin counter: inhibits human furin in a CHIKV nsP2 protease selectivity counterscreen. Recombinant human furin enzymatic counterscreen, fluorogenic substrate. AID 1964102. Potency, µM (series often up to 50.6 µM), without a hit: at the top dose activity change, negative = inhibition, hits mostly inhibitors. shares compounds with nsP2pro inh. 6% of 410 active
# NS23 peptide cs: nsP2pro inhibition on native NS2/3 peptide substrate | shares compounds with nsP2pro inh | Purified CHIKV nsP2 protease, endogenous NS2/3 peptide cleavage | Potency, µM (titrated, usually from 51 µM), inactives show top-dose activity change, negative = inhibition, most hits filed as inhibitors | 34% of 410 active; further: nearly all actives have a fitted effect of over 55% in size
# Papain cs: inhibits papain in a CHIKV nsP2 protease selectivity counterscreen; purified papain protease activity, enzymatic inhibition; Potency, µM (doses to about 51 µM), inactives show at the highest dose activity change, negative = inhibition, usual class: inhibitors; AID 1964104; shares compounds with nsP2pro inh; 5% of 410 active
# nsP2pro confirm: CHIKV nsP2 protease inhibition, confirmatory qHTS; shares compounds with nsP2pro inh; CHIKV nsP2 protease enzymatic activity, qHTS; Potency, µM (titrated, usually from 25.5 µM), without a hit: top-dose activity change, negative = inhibition, actives largely listed as inhibitors; 43% of 410 active; AID 1964105; further: nearly all actives have a fitted effect of over 75% in size
# HCV NS3 counter: HCV NS3/4A protease inhibition, counterscreen. HCV NS3/4A protease biochemical counterscreen. shares compounds with nsP2pro inh. Potency, µM (titrated, usually from 50.9 µM), most hits filed as inhibitors. 20% of 410 active. AID 1964106; further: nearly all actives have a fitted effect of over 55% in size
# An asterisk follows results filed as active; i = inactive; ? = inconclusive; [ ] = another dose, or the depositor's remark. The entries come from a sample that favours hits as a whole. The call rests on the fitted dose curve. On the % scale 0 is the no-effect control and ±100 the full control effect; potency means the concentration at half of the fitted maximal effect.
SMILES,nsP2pro inh,others
Cc1c(Cl)cccc1NC(=O)c1cc2sccc2n1Cc1ccc(F)cc1,7.9µM*,nsP2 cell sec=?;NSP2 full ctr=5.8µM*;Furin counter=-18%;NS23 peptide cs=16µM*;Papain cs=-8%;nsP2pro confirm=8µM*;HCV NS3 counter=8.2µM*
COc1ccc(CN(Cc2ccco2)C(=O)COc2ccccc2Cl)cc1,-16%,
Cc1nc(CSc2ncnc3ccc(-c4ccc5c(c4)OCO5)cc23)cs1,1%,
N=C(N)c1ccc2nc(-c3cc(CC(=O)NC(CC(=O)O)C(=O)O)cc(-c4cc(S(N)(=O)=O)ccc4O)c3O)[nH]c2c1 (stereo not drawn),16%,
CN1CCC2=C(C1)C(c1ccccc1)c1ccccc12 (stereo not drawn),-7%,
CC1=C(C(=O)NCc2ccccc2)C(c2ccccc2Br)N=C(Nc2nc3ccccc3o2)N1 (stereo not drawn),-13%,
C=CC(C)(C)c1[nH]c2ccccc2c1C1=C(O)C(=O)C(c2c[nH]c3c(CC=C(C)C)cccc23)=C(O)C1=O,?,nsP2 cell sec=19%;NSP2 full ctr=32%;Furin counter=-12%;NS23 peptide cs=i;Papain cs=2.6µM*;nsP2pro confirm=121%;HCV NS3 counter=4.1µM*
CC(=O)c1cccc(NC(=O)NC[C@H]2C[C@@H]3CCN2C[C@@H]3c2cc(-c3ccc(F)cc3)nc(C)n2)c1,i,
Oc1cc(O)c2c(c1)O[C@H](c1ccc(O)c(O)c1)[C@H](O)C2,0%,
Cc1cc(F)ccc1S(=O)(=O)Nc1cc2c(C(=O)O)c(C)oc2c2ccccc12,-25%,
CC1COC(Nc2ccc3ncnc(Nc4ccc(OCc5nccs5)c(Cl)c4)c3c2)=N1 (stereo not drawn),159%,
C/C(=C(\CCO)SS/C(CCO)=C(\C)N(C=O)Cc1cnc(C)nc1N)N(C=O)Cc1cnc(C)nc1N,11µM*,
Cc1cc(CCCOc2c(C)cc(-c3noc(C(F)(F)F)n3)cc2C)on1,?,nsP2 cell sec=-7%;NSP2 full ctr=21%;Furin counter=-17%;NS23 peptide cs=0%;Papain cs=-9%;nsP2pro confirm=-14%;HCV NS3 counter=i
Clc1ccccc1CSc1nnc(C2CCNCC2)o1,12%,
Cc1ccc(NC(=O)CN2C(=O)N/C(=C\c3cccn3-c3ccc(C(=O)NS(C)(=O)=O)cc3)C2=O)cc1,i,
Cc1ncc(CNC(=O)N(CCCl)N=O)c(N)n1,-2%,
COc1ccc(-n2c(C)cc(-c3nnc4n3CCCCC4)c2C)cc1,-28%,
COc1ccc(CNC(=O)C2CCC(CNS(=O)(=O)c3ccc4c(c3)CCCC(=O)N4)CC2)cc1 (stereo not drawn),-10%,
CN(C)C/C=C/C(=O)Nc1cc2c(Nc3ccc(F)c(Cl)c3)ncnc2cc1OC1CCOC1 (stereo not drawn),107%,
COc1cccc(-c2cc(F)ccc2C2Cc3nc(N)nc(C)c3C(=O)N2)n1 (stereo not drawn),-20%,
COc1ccc(CCN(Cc2ccccn2)C(=O)[C@H]2CCC[C@H](O)C2)cc1,i,
CC(C)CC[C@@H](O)[C@](C)(O)[C@H]1CC[C@@]2(O)C3=CC(=O)[C@@H]4C[C@@H](O)[C@@H](O)C[C@]4(C)[C@H]3CC[C@]12C,-2%,
CCNC(=O)N(C1CC1)C1CCOC2(CCN(C(=O)COc3ccccc3)CC2)C1 (stereo not drawn),-6%,
Cn1nc(C2CCCC2)cc1[C@H]1CN2CC[C@H]1C[C@@H]2CNC(=O)c1cccs1,1%[39.2 µM],
O=C1CO[C@H]2CCN(Cc3ccc4c(c3)CCO4)CC[C@@H]2N1Cc1ccccc1,i,
SMILES,nsP2pro inh,others
O=C(COc1ccccc1)N1CCC(OCc2ccccc2)C1 (stereo not drawn),-2%,
CC(=O)NCCCCn1c2c(c3ccccc31)C(=O)NCC2,-19%,
Cc1cc(C)nc(NC(=S)N2CCN(c3ccc(C(F)(F)F)cc3Cl)CC2)c1,-5%,
O=C(O)C(S)C(S)C(=O)O (stereo not drawn),8.8µM*,nsP2 cell sec=3%;NSP2 full ctr=?;Furin counter=-9%;NS23 peptide cs=?;Papain cs=?;nsP2pro confirm=?;HCV NS3 counter=i
CCCCCC/C=C\CCCCCCCC(=O)O,10%,
CC(=O)Nc1sc2c(c1-c1ccc(OC(F)(F)F)cc1)CCNC2,-2%,
Cc1nnc2ccc(N3CCC(NC(=O)C(C)C)CC3)nn12,-4%[39.2 µM],
O=C(O)c1ccc(N2C(=O)/C(=C/c3ccc(-c4ccc([N+](=O)[O-])cc4)o3)C=C2c2ccccc2)cc1,7.9µM*,nsP2 cell sec=-18%;NSP2 full ctr=?;Furin counter=-18%;NS23 peptide cs=-15%;Papain cs=18µM*;nsP2pro confirm=-26%;HCV NS3 counter=i
CC[C@H](C)C1NC(=O)[C@H](Cc2ccc(O)cc2)NC(=O)[C@@H](N)CSSC[C@@H](C(=O)N2CCC[C@H]2C(=O)N[C@@H](CC(C)C)C(=O)NCC(N)=O)NC(=O)[C@H](CC(N)=O)NC(=O)[C@H](CCC(N)=O)NC1=O (stereo partly drawn),17%,
OCc1ccc(-c2ccc3ncnc(NCCc4cnc[nH]4)c3c2)o1,1.1µM*,nsP2 cell sec=21µM*;NSP2 full ctr=2%;Furin counter=-6%;NS23 peptide cs=2%;Papain cs=7%;nsP2pro confirm=82%;HCV NS3 counter=10µM*
Cc1cccc(N2CCN(S(=O)(=O)c3cc(C(=O)Nc4ccc(Oc5ccccc5)cc4)ccc3F)CC2C)c1 (stereo not drawn),-13%,
Cc1ccc(C(c2sc3nc(-c4ccco4)nn3c2O)N2CCOCC2)cc1 (stereo not drawn),?,nsP2 cell sec=-14%;NSP2 full ctr=-7%;Furin counter=-9%;NS23 peptide cs=1%;Papain cs=-19%;nsP2pro confirm=-23%;HCV NS3 counter=i
Cc1ncc2c(c1CNC(=O)c1ccc(OC(F)F)cc1)CCNC2,-2%,
Cc1ccc(Cl)cc1NC(=O)c1cnc(N2CCCCC2)c2ccccc12,-14%,
CCN(CC)Cc1ccc(C(=O)N(CCc2ccccc2OC)[C@@H]2CCNC2)cc1,?,nsP2 cell sec=12%[17.6 µM];NSP2 full ctr=6.3µM*;Furin counter=-9%;NS23 peptide cs=-40%[17.2 µM];Papain cs=-20%[17.2 µM];nsP2pro confirm=?;HCV NS3 counter=?
Cc1ccc(S(=O)(=O)Nc2cnccc2C(=O)Nc2nc(-c3nc4ccccc4s3)cs2)cc1,i,
CC(C)c1ccccc1-c1nccc(NCc2ccc(-c3cccnc3)cc2)n1,i,
CC1=C(C(=O)OC2CCCCC2)C(c2ccc([N+](=O)[O-])cc2)C2=C(CC(C)(C)CC2=O)N1 (stereo not drawn),-11%,
CC(=O)Nc1ccc(S(=O)(=O)Nc2ccc([N+](=O)[O-])cc2)cc1,-6%,
CCCCCC(O)/C=C/C1C(O)CC(=O)C1C/C=C/CCCC(=O)O (stereo not drawn),-11%,
C=C/C=C\CC1=C(C)[C@@H](OC(=O)[C@H]2[C@H](C=C(C)C)C2(C)C)CC1=O,-14%,

# High-throughput results as filed in PubChem BioAssay.
